Assay outcomes from PubChem BioAssay.
TTR transcr act: TTR transcription activators in neuroblastoma reporter cells, primary screen, cell-based, luminescence, SH-SY5Y, TTR promoter Gaussia luciferase; 100% = recombinant luciferase protein wells; activation, % at 16.7 µM; 1.3% of 92,000 active;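 active = activation above the mean of all tested compounds plus 3 SD, cut at about 9.5% in these data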;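 note: cells exposed to compounds for one day before reading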
TTR inh HuH7: TTR promoter reporter inhibitors in hepatoma cells, counter-screen for TTR transcription activator project, cell-based, luminescence, HuH7 hepatoma; shares compounds with TTR transcr act; HuH7 TTR promoter-Gaussia luciferase reporter; inhibition, % at 16.7 µM; 4% of 1,100 active;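 active = average inhibition above the solvent-only control wells' mean plus 3 SD, cut at about 15% in these data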;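 note: inhibitors lower well luminescence so higher value means more inhibition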
TTR act confirm: TTR transcription activators, retest, confirmation, cell-based, luminescence, SH-SY5Y, triplicate. shares compounds with TTR transcr act. SHSY5Y TTR promoter Gaussia luciferase; 100% = purified Lucia enzyme wells, no cells. activation, % at 16.7 µM. 1,100 tested, under 10 active. AID 1117280, 2014;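 active = mean activation above a set limit taken from the earlier primary screen, cut at about 11% in these data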
Large screens that a line does not name were inactive (follow-up assays come after a bar, where shown). Many of the other results were omitted from the sample, so hits are more common in it than they were.

CNC(=O)CN(Cc1ccccc1)S(=O)(=O)c1ccccc1	none
O=C(COC(=O)c1ccc(Cl)nc1)Nc1cc(S(=O)(=O)N2CCCCC2)ccc1Cl	none
CN(C)Cc1n[nH]c(=O)c2ccccc12	TTR transcr act 26 | TTR inh HuH7 inactive | TTR act confirm inactive
O=C(COC(=O)c1ccc(CO)cc1)Nc1ccc2ccccc2c1	none
CC(C)C[C@H](NC(=O)OC(C)(C)C)C(=O)N[C@@H](CO)[C@H](O)[C@@H]1C[C@@H]1C(=O)N1CCCC1	TTR transcr act 10
COc1ccc(CNC(=O)CN(Cc2ccco2)C(=O)CNS(=O)(=O)c2ccccc2)cc1	none
COc1ccc(NC(=O)c2cc(C)on2)cc1OC	none
CC(C)NC(=O)Nc1ccc2c(c1)C(=O)N([C@H](C)CO)C[C@H](C)[C@@H](CN(C)S(=O)(=O)c1ccc(F)cc1)O2	none
Cc1cc(NC(=O)COC(=O)CCn2c(C)csc2=O)c([N+](=O)[O-])cc1C	none
O=C(NCc1nc2ccccc2[nH]1)c1c(F)c(F)c(F)c(F)c1F	none
Cc1cccc(Cn2cc(COC(=O)N(C)Cc3ccccc3)nn2)c1	none
CC(C)COC(=O)N1CCCC(c2cc(C(=O)Nc3ccccc3Cl)no2)C1 (stereo not drawn)	none
COc1cc(C(=O)NCCCNC(=O)c2cc(OC)c(OC)c(OC)c2)cc(OC)c1OC	none
CN(CCc1ccccc1)C(=O)c1cccc(NC(=O)Cc2cccc(NC(=O)C3CCN(C(=O)C4CCCCC4)CC3)c2)c1	none
Cc1nc(-c2ccc(C#N)cc2)cs1	none
COc1ccc(/C=N/NC(=O)c2cccc(OC(F)(F)C(F)F)c2)c(OC)c1OC	none
COCCn1c(SCC(=O)Nc2ccc3c(c2)OCCO3)nnc1C(C)C	none
O=C(CN(C(=O)CNS(=O)(=O)c1ccc(F)cc1)c1cccc(F)c1)NCC1CCCO1 (stereo not drawn)	none
COc1ccc(Cc2c(-c3cccc(Br)c3)nc3ccc(Br)cn23)c(C)c1	none
COc1ccc(OC)c(C(=O)CN2C(=O)C(=O)N(C3CCCC3)C2=O)c1	none
COc1ccc2c(c1)N(C(=O)CN1C(=O)C3CCCCC3C1=O)C(C)(C)C=C2C (stereo not drawn)	none
CCC(=O)c1ccc(OC)c(OC)c1OCc1ccccc1	none
Cc1nc2nc(-c3ccco3)nn2c(C)c1Cl	none
CC(=O)c1sc(N/N=C\c2cccc(Br)c2)nc1C	none
CCOc1cc(CNCCCN2CCOCC2)ccc1OCC(=O)NC(C)(C)C	none
COc1ccccc1CNC(=O)c1cnc2ccccn2c1=O	none
COc1ccc(NC(=O)Nc2cccc(F)c2)c(OC)c1	none
C/C(=N/NS(=O)(=O)c1ccc(Cl)cc1)c1ccncc1	none
Cc1ccc([N+](=O)[O-])cc1N=C(c1cccc([N+](=O)[O-])c1)N1CCOCC1	TTR transcr act 15 | TTR inh HuH7 inactive | TTR act confirm inactive
Cc1cc(-c2n[nH]c(=S)n2/N=C/C=C/c2ccco2)n[nH]1	none
Cc1ccc(NC(=O)c2cccc(NC(=O)CC3SC(N4CCCCC4)=NC3=O)c2)nc1 (stereo not drawn)	TTR transcr act 9.8 | TTR inh HuH7 inactive | TTR act confirm inactive
O=C(Nc1ccc(Cl)cc1)NN1CCCCCC1	TTR transcr act 17 | TTR inh HuH7 inactive | TTR act confirm inactive
O=C(CSc1ncccc1C(=O)O)c1ccc2ccccc2c1	TTR transcr act 12 | TTR inh HuH7 inactive | TTR act confirm inactive
COc1cc(NC(=O)c2ccccc2Cl)ccc1NC(=O)c1ccco1	none
CC1=C(C)[N+](=O)C2CCCCC2N1[O-] (stereo not drawn)	TTR transcr act 13.0 | TTR inh HuH7 inactive | TTR act confirm inactive
CC(=O)c1cccc(NC(=O)C2CC(=O)N(c3cccc(C)c3C)C2)c1 (stereo not drawn)	none
O=c1cc(Cl)[nH]n(-c2ccccc2)c1=O	none
O=C(Cn1c(C(=O)NCCCN2CCOCC2)cc2sccc21)c1ccccc1	none
CC(=O)OCC(=O)Nc1c(C)cc(C)cc1C	TTR transcr act 9.9 | TTR inh HuH7 inactive | TTR act confirm inactive
COc1ccc(-c2csc3nc(-c4cccnc4)nc(N4CCC(C(N)=O)CC4)c23)cc1OC	none
O=C(NCc1ccccn1)[C@@H]1CCCN1C(=O)[C@@H]1CCCN1C(=O)c1cccc(Cl)c1	none
CCN(C(=O)[C@@H](C)[C@@H](O)c1ccc(C(C)=O)cc1)c1ccccc1	TTR transcr act 11.3 | TTR inh HuH7 inactive | TTR act confirm inactive
CCn1c(COc2ccc3c(c2)OCO3)nnc1SCC(=O)O	TTR transcr act 13 | TTR inh HuH7 inactive | TTR act confirm inactive
COc1ccc(NC(=O)CCCCCN2C(=O)[C@@H]3Cc4ccccc4CN3C2=O)cc1Cl	none
CC(C)(C)OC(=O)N1C(=O)[C@](OC(=O)c2ccccc2)(c2ccccc2)c2cccc(F)c21	none
Cc1ncoc1C(=O)Nc1nccs1	TTR transcr act 10.0 | TTR inh HuH7 inactive | TTR act confirm inactive
COc1ccc(-c2cc3ccccc3oc2=O)cc1NC(=O)c1cccnc1	none
CCOc1ccc(Oc2nc(NCC(C)C)nc(OC)n2)nn1	none
S=C1NCN(Cc2ccccc2)CN1	none
O=C(CCC(=O)c1cccs1)NNC(=O)c1cc(Cl)ccc1Cl	none
Cc1cc(C(=O)N/N=C/C=C/c2ccccc2)n[nH]1	none
CCn1nc(NS(=O)(=O)c2ccc(NC(C)=O)cc2)c2cc3ccccc3nc21	none
Cc1ccccc1NCC(=O)N/N=C/c1ccc[nH]1	TTR transcr act 16 | TTR inh HuH7 inactive | TTR act confirm inactive
Cc1cc(O)c(/C=N/Nc2ccccc2)c(=O)o1	none
CC(C)(C)OC(=O)NCCc1nnc(SCC(=O)Nc2ccc(Br)cc2)o1	none
CC1CCN(c2c(NCC3CCC(C(=O)NCCc4ccccc4)CC3)c(=O)c2=O)CC1 (stereo not drawn)	none
CC(=O)Nc1cccc(NC(=O)CSc2nnc(Cc3cccn3C)n2-c2ccc(C)cc2)c1	none
Cc1ccc2c(c1)nnn2C1CCN(CC(=O)N(c2ccccc2)c2ccccc2)CC1	none
CCCc1nc2c(C)cc(Br)cn2c1Cc1cccc(F)c1	none
COc1ccc([C@H]2CC(=O)C=C(c3ccccc3-c3ccccc3)C2)cc1	none
Cc1cccc(Oc2ccc(C(=O)NC3CCSC3=O)cn2)c1C (stereo not drawn)	TTR transcr act 13.6 | TTR inh HuH7 inactive | TTR act confirm inactive
CCOC(=O)c1cnn(-c2ccccc2)c1NC(=O)CCl	none
O=C(CC12CC3CC(CC(C3)C1)C2)NCc1ccccc1	none
COc1ccc(C(c2nnnn2CS(=O)(=O)c2ccc(C)cc2)N2CCN(c3ncccn3)CC2)cc1 (stereo not drawn)	none
CC(C)(C)S(=O)N1Cc2cc(CO)cc(-c3ccccc3)c2[C@H]1CCO (stereo partly drawn)	none
O=S1(=O)[C@H]2C[C@@H]3C=C[C@@]2(CN1Cc1ccccc1F)O3	none
CC1(C)CC(=O)C=C(c2ccc(I)cc2)C1	none
COc1cc(-c2ccccc2)nc2ccccc12	none
NC1=NC(=O)/C(=C/c2ccccc2OCC(=O)Nc2ccc(F)cc2)S1	TTR transcr act 9.9 | TTR inh HuH7 inactive | TTR act confirm inactive
COc1ccc(C(C)(NC(C)=O)c2nc(-c3cc(F)cc(F)c3)cs2)cc1 (stereo not drawn)	none
O=C(NNC(=O)c1cc(Cl)ccc1O)c1cccs1	none
CCC(=O)Nc1ccc(NC(=O)CSc2nnc(-c3ccco3)n2C)cc1	none
